# This is a sample that favours compounds with a hit; in the whole collection about 1.7% have one here.
# Sa ugtP lethal = growth inhibition of S. aureus ugtP deletion strain; 330,000 tested, 0.54% active; S. aureus RN4220 ugtP deletion, OD600 growth, 16 h; growth inhibition, % (no concentration beside the values); in the data active = growth inhibition above about 68%;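 note: plate controls were untreated wells for no effect and antibiotic for full effect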
# Mtb hypoxia inh = reduces hypoxia-regulated biosensor signal in M. tuberculosis | M. tuberculosis hypoxia-regulated fluorescent reporter, fluorescence | fluorescence inhibition, % (no concentration beside the values) | 300,000 tested, 0.1% active; in the data active = fluorescence inhibition mostly above about 23%, no sharp cut-off; inactive = mostly below about 17%
# CCHFV vOTU inh = blocks the CCHF virus ovarian tumor domain protease; inhibition, % at 11.5 µM; CCHFV vOTU protease, Pep-AMC fluorescence; 370,000 tested, 0.55% active; AID 651958; in the data active = inhibition above about 30%; note: 0% = vehicle wells with enzyme and 100% = no enzyme wells
# PfHsp40 yeast = compounds rescuing yeast from Plasmodium falciparum HSP40 toxicity. growth rescue, % at 12.5 µM. 340,000 tested, 0.68% active. S. cerevisiae expressing PfHsp40, growth rescue, ATP luminescence. AID 504582; in the data active = growth rescue above about 28%, passing the limit was not always enough;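 note: yeast W303a lacking pdr1 and pdr3 grown in galactose medium; growth measured after three days at 30 °C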
# Vc quorum ag = induces V. cholerae light production without autoinducers; activation, % at 18.7 µM; AID 588436; 350,000 tested, 0.16% active; V. cholerae BH1578 lux reporter, luminescence, 6 h; in the data active = activation mostly above about 9.7%, no sharp cut-off
# Sa RN4220 lethal = S. aureus RN4220 growth inhibition. 330,000 tested, 0.33% active. inhibition, % (no concentration beside the values). AID 1259311. OD600, 16 h; in the data active = inhibition above about 85%;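 note: plate controls were untreated cells for no effect and reference antibiotic for full effect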
# An asterisk follows results filed as active; i = inactive; . = no result given; + = active, no number.
SMILES,Sa ugtP lethal,Mtb hypoxia inh,CCHFV vOTU inh,PfHsp40 yeast,Vc quorum ag,Sa RN4220 lethal
CCOc1ccc(CC(=O)C2C(=O)CC(C)(C)CC2=O)cc1OCC,-1,5,-2,-3,-6,4
Cc1noc(C)c1NC(=O)Nc1ccc2c(c1)C(=O)N(C(C)CO)CC(C)C(CN(C)S(=O)(=O)c1ccc(F)cc1)O2 (stereo not given),2,7,.,.,.,5
CC1CN(C(=O)/C=C/c2ccc3c(c2)OCO3)CC(C)O1 (stereo not given),-1,91*,-10,0,0,0
N#Cc1ccc(C23CC4(C2)C(CN(Cc2ccc(C(F)(F)F)cc2)C4c2ccccc2)C3c2ccccc2)cc1 (stereo not given),-2,2,.,.,.,0
O=C(/C=C/c1ccccc1)NC(=S)NNC(=O)c1ccco1,-6,21,14,35*,-8,8
O=C(Cc1cccs1)NNC(=S)NCc1ccc(Cl)cc1,-8,15,6,72*,3,2
Cc1nc2cc(NC(=O)N3CCCCC3)ccc2n1C,-5,5,-6,3,0,4
O=C(C1=CC(c2ccc(Br)cc2)CC(OCc2ccc(CO)cc2)O1)N1CCN(Cc2ccc3c(c2)OCO3)CC1 (stereo not given),-1,-4,.,.,.,7
COc1ccc2[nH]c3c(NCCN(C(C)C)C(C)C)ncnc3c2c1,5,7,-16,1,-5,-9
Cn1c(=O)c2c(nc(NN=Cc3cccs3)n2Cc2ccccc2)n(C)c1=O,-3,-1,.,.,.,2
COCCn1cnc2c(c1=O)c1nc3ccccc3nc1n2N=Cc1cccc(OC)c1,-14,4,.,.,.,3
O=C(OCC(=O)N1CCc2ccccc21)c1ccccn1,5,1,-3,-1,0,3
O=Cc1sc(=NS(=O)(=O)c2ccccc2)n(CCCCl)c1Cl,11,0,.,.,.,7
COc1ccc([N+](=O)[O-])c(S(=O)(=O)c2ccc(Cl)cc2)n1,100*,3,-3,50*,i,100*
COC(=O)c1ccc(N=NNc2ccccc2)cc1,-20,5,-11,-1,0,3
CC1COc2ccccc2N1S(=O)(=O)c1ccc(Cl)cc1 (stereo not given),23,16,-4,32*,0,8
C=CCC[C@@H](Cc1ccc(F)cc1)C(=O)OC[C@@H](NC(=O)[C@H](CC=C)CC(=O)N(CCO)Cc1ccccc1)c1ccccc1,.,.,24,1,-7,.
CC(=O)OCC1=C(C(=O)O)N2C(=O)C(NC(=O)CC(C)c3ccccc3)C2SC1 (stereo not given),94*,.,-8,0,2,100*
COc1cccc(Nc2nc(-c3cccs3)nc3ccccc23)c1,68,3,0,279*,-7,28
CC(=O)OCC1=C(C(=O)O)N2C(=O)C(NC(=O)CCn3nc(C(F)(F)F)c(Br)c3C3CC3)C2SC1 (stereo not given),100*,.,-6,-1,0,100*
Cc1c(CC(=O)N[C@@H](C)C(=O)O)c(=O)oc2c(C)c3occ(-c4ccccc4)c3cc12,100*,-3,5,0,i,94*
Cc1nnc(SCC2=C(C(=O)O)N3C(=O)C(NC(=O)Cn4cnnn4)C3SC2)s1 (stereo not given),100*,.,2,-2,1,100*
COc1cc(C#Cc2c(-c3cncn3C)n(C)c3ccc(-c4ccc(OC)c(OC)c4)cc23)cc(OC)c1,29,-5,-6,6,-8,8
CN(CCO)c1cc(Sc2nc3ccccc3s2)c2nonc2c1[N+](=O)[O-],88*,19,0,1,-2,57
N#CCC(=O)NN=Cc1cn(Cc2ccccc2C#N)c2ccccc12,4,16,.,.,.,4
SMILES,Sa ugtP lethal,Mtb hypoxia inh,CCHFV vOTU inh,PfHsp40 yeast,Vc quorum ag,Sa RN4220 lethal
O=C(c1cc2ccccc2oc1=O)N1CCOCC1,-1,16,-10,0,0,1
Cc1ccc(NC(=O)c2ccc(Nc3c([N+](=O)[O-])cc([N+](=O)[O-])cc3[N+](=O)[O-])cc2)cc1,49,46*,-7,1,0,62
O=c1c2cc(Cl)ccc2nc(-c2ccccc2)n1O,4,12,0,195*,-1,24
Nc1nc(N)nc(-c2ccc(Oc3ccccc3)cc2)n1,27,8,-16,0,i,0
COc1cccc(C(=O)OC2C(Cc3ccccc3)NS(=O)(=O)C3CC4C=C[C@]23O4)c1 (stereo not given in full),2,-4,.,.,.,4
CC(C)(C)C1CCc2c(sc(NC(=O)CSc3ncn[nH]3)c2C#N)C1 (stereo not given),88*,-9,13,1,i,-13
CC1CCCCC1NC(=O)/C(C#N)=C/c1ccccc1F (stereo not given),46,7,-7,111*,7,46
CC(=CC(=O)c1ccc(Cl)cc1)NCc1ccc2c(c1)OCO2,14,0,.,.,.,-3
Cc1ccc(SCC(O)=C(C#N)c2nc3ccccc3s2)cc1,92*,6,.,.,.,97*
O=C(NN=Cc1ccc([N+](=O)[O-])cc1)c1ccncc1,6,11,-2,-2,-4,-1
O=C(NC(=S)Nc1ccc(S(=O)(=O)N2CCCCC2)cc1)c1ccccc1,86*,.,5,1,-4,7
Cc1ccc(-c2c(C(=O)NN=Cc3ccc(OC(C)C)cc3)nnn2-c2nonc2N)cc1,16,-4,.,.,.,5
C#CCOCCOCCOCCNc1nc(N2CCN(C(=O)C(CCC(=O)O)n3cc(C(N)Cc4ccc(O)cc4)nn3)CC2)nc(N2CCN(C(=O)C(CCC(=O)O)n3cc(C(N)CC(C)C)nn3)CC2)n1 (stereo not given),2,4,.,.,.,6
Cc1ccc(NC(=O)C(=O)NCc2ccc(C=NNC(=O)c3c(C)nc4cc(C)ccn34)o2)cc1,0,8,.,.,.,5
O=C(OCC(=O)c1c[nH]c2ccccc12)c1ccc([N+](=O)[O-])s1,101*,14,8,-5,0,85
Cc1nc(SCc2ccccc2F)c2oc3ccccc3c2n1,9,40*,5,0,0,8
NC(=O)CCC1NC(=O)C(CO)NC(=O)c2cc([N+](=O)[O-])cc(I)c2NCCC(C(N)=O)NC(=O)C(Cc2ccc(O)cc2)NC1=O (stereo not given),1,13,.,.,.,3
CC(=O)OCC1=C(C(=O)O)N2C(=O)C(NC(=O)Cn3nc(C(F)F)c(Cl)c3C)C2SC1 (stereo not given),96*,.,-7,2,0,99*
O=C(C1=CC(C2CC2)CC(OCc2ccc(CO)cc2)O1)N1CCOCC1 (stereo not given),-1,0,.,.,.,8
COc1ccc(N=C2SC(=Cc3cc(C)n(C)c3C)C(=O)N2C)cc1,-7,14,.,.,.,4
CCCCN(CCCC)C(=O)c1cn(CC)c2cc(N3CCN(C)CC3)c(F)cc2c1=O,97*,5,-15,1,-18,93*
CC(=O)OCCN(C)c1cc(SC(C)C)c2nonc2c1[N+](=O)[O-],9,1,4,1,0,2
O=c1c([N+](=O)[O-])c(N2CCCCC2)c2ccccc2n1-c1ccccc1,-4,-2,.,0,+,-11
NS(=O)(=O)c1ccc(NC(=S)Nc2ccc(C(=O)N3CCCCC3)cc2)cc1,-5,2,7,-1,-1,-4

# Screens: PubChem, several laboratories
